Source: PubChem BioAssay (EPA / NIEHS)
Where “and” joins values, the source holds several entries; their conditions need not be identical. Identical values can stand only once. Results filed as inconclusive are left out. Calls of active or inactive are those of the source. The calls were made as follows: active = hit-call score of the fitted dose curve at least 0.9, where 1 is the maximum; inconclusive = response in the unintended direction; inactive = score below 0.9.

Test: CCTE_Shafer_MEA_dev_active_electrodes_number: CCTE's Neural Network Formation Assay for Number of Active Electrodes, Shafer Lab (AID 2284040);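 as to AC50: potency for loss of active electrodes versus DMSO so lower counts are hits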
Experimental: CCTE_Shafer_MEA_dev assay is conducted using Axion Biosystems 48 well microelectrode array (MEA) plates and Maestro recording system. Each well of the MEA plate contains a grid of 16 microelectrodes embedded in the culture surface. Electrically active cells, such as neurons, can be cultured over the electrodes, and electrical activity in these cells can be recorded extracellularly. The spontaneous firing of neurons is captured from each electrode on a microsecond timescale providing both temporally and spatially precise data. […] The CCTE_Shafer_MEA_dev assay uses primary cultures of rat cortical neurons. Recordings are made on days post-plating 5, 7, 9 and 12. As these cultures mature over time, neural networks develop functional activity and form cohesive networks in which electrical activity can be highly coordinated. CCTE_Shafer_MEA_dev_active_electrodes_number is 1 of 19 assay components of the CCTE_Shafer_MEA_dev assay. It measures the number of electrodes in a well with a mean firing rate of at least 5 spikes (action potential firings) per minute during a recording in a microelectrode array (MEA) using Axion Biosystems Maestro 768 channel amplifier with the AxIS adaptive spike detector. To collapse across multiple recordings made on days post-plating 5, 7, 9 and 12, the trapezoidal area-under-the-curve of the component is calculated.Data from the assay component CCTE_Shafer_MEA_dev_active_electrodes_number was analyzed into 1 assay endpoint. This assay endpoint, CCTE_Shafer_MEA_dev_active_electrodes_number, was analyzed in the negative analysis fitting direction relative to DMSO as the negative control and baseline of activity. Using a type of functional reporter, gain or loss-of-signal activity can be used to understand electrical activity.
On the day prior to culture, each well was coated thoroughly with 150 uL of 0.05% polyethyleneimine (PEI, Sigma Cat P3143) in 50 mM HEPES (Sigma Cat H7523) at a pH of 8. The plate was incubated at 37C for one hour. PEI was rinsed out with 500 uL of sterile water three times. Plates were stored at 4C until the day of culture. This culture was plated at a seeding density of 1.5 x 10^5 cells/well on a 48-well MEA plate, prepared as described above. Cells were administered via a 25 uL media/laminin ([…]; Sigma Cat L2020-1MG) drop directly onto the microelectrode array, as adding the cells with the laminin results in better attachment than pre-coating with laminin. After 2 hours, an additional 475 uL of cortical media was added and the cells returned to the incubator. Exposure starts at day 0 of plating and is continued over twelve days of network development until the experiment is terminated. Cells are fed with fresh medium on DIV 5 and 9, following the recordings on those days. The entire volume of media in the well is exchanged and any vehicle or compound treatment is renewed. Complete details are found in OP-NHEERL/ISTD/SBB/TJS/2015-03-r0 (available on request, email shafer.tim@epa.gov). Measurement of the electrical activity is non-invasive, and recordings can be made from the same plate over multiple different days of the culture. In cortical neurons, this allows for the measurement of extracellular action potentials over the period during which networks form in the MEA plate.

Compound | AC50 | outcome
ClC1(Cl)C2(Cl)C3(Cl)C4(Cl)C(Cl)(Cl)C5(Cl)C3(Cl)C1(Cl)C5(Cl)C24Cl (stereo not given) | 2.07 µM (active) | –
CC(C)(C)c1cc(O)ccc1O | 6.05 µM (active) | –
COP(=O)(OC)O/C(=C\Cl)c1cc(Cl)c(Cl)cc1Cl | 78.5 µM (active) and 51.5 µM (active) | –
C=C(C)C(=O)[O][Sn]([CH2]CCC)([CH2]CCC)[CH2]CCC | 0.0266 µM (active) | –
Cn1sc(Cl)cc1=O | 4.47 µM (active) | –
O=C1C2(Cl)C3(Cl)C4(Cl)C(Cl)(Cl)C5(Cl)C3(Cl)C1(Cl)C5(Cl)C24Cl (stereo not given) | 4.58 µM (active) | –
CC(=O)[O][Hg][c]1ccccc1 | 0.0146 µM (active) | –
CCOP(=S)(OCC)Oc1nc(Cl)c(Cl)cc1Cl | 22.5 µM (active) and 6.77 µM (active) and 22.1 µM (active) | –
CCC(=O)C(CC(C)N(C)C)(c1ccccc1)c1ccccc1 (stereo not given) | 3.55 µM (active) | –
O=C(O)C(F)(F)C(F)(F)C(F)(F)C(F)(F)C(F)(F)C(F)(F)C(F)(F)C(F)(F)C(F)(F)C(F)(F)F | – | inactive
